Here are results for 40 molecules from PubChem BioAssay (NCATS).

SMILES strings stand for the structures. Results filed as inconclusive are left out. Active and inactive are the calls of the source. The call rests on the fitted dose curve; in most records, active means well fitted cell-killing curve with a large enough effect; inconclusive means small, poorly fitted or top-dose-only effect, or effect the other way; inactive means flat fitted curve, though single readings scatter.
Potency means the concentration at half of the fitted maximal effect.

The experiment can be described thus: Cell Viability - LYMP2-003 (AID 965).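 Further: cells exposed to compounds for 24 h before reading; nearly all actives have a fitted effect of over 50% in size.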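 On activity change, negative = cytotoxicity: 0% = DMSO only and full effect = 92 µM tetraoctylammonium bromide.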 The following applies: LYMP2-003 lymphoblastoid cell viability; series mostly up to 92.2 µM; activity change, negative = cytotoxicity: at the top concentration. An excerpt: NIH Chemical Genomics Center [NCGC]
NIH Molecular Libraries Screening Centers Network [MLSCN]
National Institutes of Environmental Health Sciences [NIEHS]
National Toxicology Program [NTP]
We have developed a 1536-well cell-based assay for quantitative high throughput screening (qHTS) against a number of cell lines to determine in vitro cytotoxicity of small molecules. This particular assay uses a human lymphoblastoid cell line (LYMP2-003) purchased from Coriell Institute for Medical Research.
NCGC Assay Protocol Summary:
The CellTiter-Glo luminescent cell viability assay (Promega) is a homogeneous method to measure the number of viable cells in culture. The end point readout of this assay is based on quantitation of intracellular ATP, an indicator of metabolic activity, using the luciferase reaction. Luciferase catalyzes the oxidation of beetle Luciferin to oxyluciferin and light in the presence of ATP. The luminescent signal is proportional to amount of ATP present.
Using the CellTiter-Glo luminescent cell viability assay, the amount of cellular ATP was measured in the lymphoblastoid cell line with complete culture medium following compound treatment for 24 hours. The assay was performed in opaque white Kalypsys 1536-well plates. In the screen, tetraoctylammonium bromide was used as positive control. Library compounds were measured for their ability to cause acute toxicity in the cell line, as reflected by a decrease in intracellular ATP levels, in a concentration-dependent manner. […] AC50 values were determined from concentration-response data modeled with the standard Hill equation.
qHTS protocol for CellTiter Glo lymphoblastoid cellular assay
[Step] [Parameter] [Value] [Description]
1. Reagent; 5 uL; 2500 lymphoblastoid cells/well
2. Time; 5 hr; 37 C incubation
4. Controls; 23 nL; Tetraoctylammonium bromide 6.4pM to 92 uM
5. Time; 24 hr; 37 C incubation
6. Reagent; 5 uL; CellTiter Glo reagent
7. Time; 30 min; Room Temperature
8. Detection; Luminescence; Viewlux plate reader
Keywords: cell viability, cytotoxicity, lymphoblastoid cell line, luminescence, NTPHTS, NTPHTS_NCGC, NIEHS, DSSTox, MLSMR, MLSCN, NIH Roadmap, qHTS, NCGC
As for `OC(CCl)CCl`, the “activity change, negative = cytotoxicity” value is 7.05% (inactive).

Turning to `COc1ccccc1[N+](=O)[O-]`, the “activity change, negative = cytotoxicity” value was 9.55% (inactive).

On to `CC(=O)c1ccc([N+](=O)[O-])cc1`, for which the “activity change, negative = cytotoxicity” value is 6.31% (inactive).

On to `CC(C)C=O`, for which the “activity change, negative = cytotoxicity” value was 5.88% (inactive).

Take `O=C(Cl)c1cccc([N+](=O)[O-])c1`: the “activity change, negative = cytotoxicity” value is 17.5% (inactive).

On to `CC/C=C/C#N`, for which the “activity change, negative = cytotoxicity” value is 3.52% (inactive).

Consider `FC(F)(F)c1ccccc1Cl`, for which the “activity change, negative = cytotoxicity” value was 6.65% (inactive).

In the case of `C1CCOC1`, the “activity change, negative = cytotoxicity” value is 12.7% (inactive).

For the molecule `CCc1ccccc1O`, the “activity change, negative = cytotoxicity” value was 23.2% (inactive).

Turning to `c1ccc2c(c1)Oc1ccccc1S2`, the “activity change, negative = cytotoxicity” value was 13.7% (inactive).

Consider `CCCOCC(C)OCC(C)O` (stereo not given), for which the “activity change, negative = cytotoxicity” value was 12.8% (inactive).

With `C=CCCCCCC`, the “activity change, negative = cytotoxicity” value was 16% (inactive).

As to `COc1cccc(N)c1`, the “activity change, negative = cytotoxicity” value was -2.55% (inactive).

Consider `Oc1cccc(Nc2ccccc2)c1`, for which the “activity change, negative = cytotoxicity” value was 11.1% (inactive).

Regarding `O=Nc1ccc(NO)cc1`, the Potency is 50.1 µM (active).

For `CCNc1cc(O)ccc1C`, the “activity change, negative = cytotoxicity” value was 10% (inactive).

Consider `NC(N)=S`, for which the “activity change, negative = cytotoxicity” value is 4.57% (inactive).

With `Cc1ccc2c(c1[N+](=O)[O-])C(=O)c1ccccc1C2=O`, the “activity change, negative = cytotoxicity” value is -1.33% (inactive).

As for `O=C(O)CNC(=O)c1ccc(CO)o1`, the “activity change, negative = cytotoxicity” value is -1.62% (inactive).

Consider `c1ccc(Nc2ccccc2)cc1`, for which the “activity change, negative = cytotoxicity” value is 9.06% (inactive).

In the case of `COc1ccc(N=[N+]([O-])c2ccc(OC)cc2)cc1`, the “activity change, negative = cytotoxicity” value is -1% (inactive).

Turning to `Cc1ccccc1C(=O)O`, the “activity change, negative = cytotoxicity” value is 4.85% (inactive).

Regarding `CCCCCCO`, the “activity change, negative = cytotoxicity” value is 15.9% (inactive).

Consider `Nc1nc(CC(=O)O)cs1`, for which the “activity change, negative = cytotoxicity” value was 21.9% (inactive).

With `CC(=O)OC(C)=O`, the “activity change, negative = cytotoxicity” value was 11.1% (inactive).

For `Nc1nc2ccccc2[nH]1`, the “activity change, negative = cytotoxicity” value is -1.68% (inactive).

In the case of `CCC(C)(C)C(=O)O`, the “activity change, negative = cytotoxicity” value is 8.91% (inactive).

Consider `CCOCCO`, for which the “activity change, negative = cytotoxicity” value is 14.9% (inactive).

As for `Cc1ccc2cccnc2c1`, the “activity change, negative = cytotoxicity” value was 0.71% (inactive).

On to `CC=O`, for which the “activity change, negative = cytotoxicity” value was 19% (inactive).

Take `C[C@@H]1CC2(OC3C[C@@]4(C)C5=CC[C@H]6C(C)(C)C(O[C@@H]7OC[C@@H](O)[C@H](O)[C@H]7O)CC[C@@]67C[C@@]57CC[C@]4(C)C31)OC(O)C1(C)OC21` (stereo not given in full): the “activity change, negative = cytotoxicity” value is 8.95% (inactive).

As to `C/C=C(/C)C#N`, the “activity change, negative = cytotoxicity” value was 7.88% (inactive).

`C1COC1`: the “activity change, negative = cytotoxicity” value was 7.35% (inactive).

On to `Cc1ccc2ccccc2c1[N+](=O)[O-]`, for which the “activity change, negative = cytotoxicity” value was 1.53% (inactive).

With `O=C1CCCCC1`, the “activity change, negative = cytotoxicity” value is 5.99% (inactive).

In the case of `CCC(C)=O`, the “activity change, negative = cytotoxicity” value was 12.6% (inactive).

Consider `C/C=C1\CC2C=CC1C2` (stereo not given), for which the “activity change, negative = cytotoxicity” value was 1.97% (inactive).

Consider `NC=O`, for which the “activity change, negative = cytotoxicity” value was 25.2% (inactive).

For the molecule `CC(C)(O)CCC(C)(C)O`, the “activity change, negative = cytotoxicity” value is 20.1% (inactive).

Regarding `O=Cc1ccc(Cl)cc1`, the “activity change, negative = cytotoxicity” value is 13.3% (inactive).
